Test results published in PMC5540273 (PLoS ONE, 2017).

Legend:
Conditions in all cases: concentration: 1 μM,replicates: in singlicate; n = 1
MAP3K15 = tested on: MAP3K15
MAP3K1 = tested on: MAP3K1
MAP3K2 = tested on: MAP3K2
MAP3K3 = tested on: MAP3K3
MAP3K4 = tested on: MAP3K4
MAP4K2 = tested on: MAP4K2
MAP4K3 = tested on: MAP4K3
MAP4K4 = tested on: MAP4K4
MAP4K5 = tested on: MAP4K5
MAPKAPK2 = tested on: MAPKAPK2
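Note: KINOMEscan kinase panel screen.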

SMILES | %Inh (MAP3K15) [%] | %Inh (MAP3K1) [%] | %Inh (MAP3K2) [%] | %Inh (MAP3K3) [%] | %Inh (MAP3K4) [%] | %Inh (MAP4K2) [%] | %Inh (MAP4K3) [%] | %Inh (MAP4K4) [%] | %Inh (MAP4K5) [%] | %Inh (MAPKAPK2) [%]
C[C@@H]1CNc2c(sc3ccc4nc(-c5ccc(O)cc5)ccc4c23)C(=O)N1 | 61 | 0 | 12 | 11 | 16 | 85 | 31 | 26 | 13 | 99
CC(C)c1nc(-c2cccc(NS(=O)(=O)c3ccccc3)c2)c(-c2ccnc(Nc3ccc4c(c3)CN(C)CC4)n2)s1 [GSK1649598] | 30 | 6 | 98.5 | 84 | 79 | 0 | 96.9 | 95.5 | 98.9 | 0
Cl.Nc1n[nH]c2cc(-c3ccccn3)ccc12 [GSK2189892] | 0 | 0 | 0 | 0 | 0 | 0 | 0 | 6 | 0 | 7
CN(c1cccc(CNc2nc(Nc3ccc4c(c3)CC(=O)N4)ncc2C(F)(F)F)c1)S(C)(=O)=O | 0 | 0 | 44 | 11 | 3 | 0 | 18 | 34 | 0 | 0
CN1CCN(CCCNc2nccc(-c3c(-c4ccc(F)cc4)nn4cc(C(N)=O)ccc34)n2)CC1 [GW622475] | 0 | 24 | 0 | 0 | 16 | 0 | 0 | 65 | 33 | 0
O=C(Nc1cccc(Oc2ccc3nccn3n2)c1)Nc1cccc(C(F)(F)F)c1 | 0 | 17 | 3 | 10 | 30 | 0 | 3 | 68 | 26 | 0
Cl.Cl.NC[C@H](CC1CCCCC1)NC(=O)c1ccc(-c2ccnc3[nH]ccc23)s1 [GSK1581428] | 25 | 12 | 40 | 33 | 10 | 95.7 | 47 | 20 | 12 | 0
CCn1c(-c2nonc2N)nc2cncc(Br)c21 [SB-738004] | 18 | 10 | 0 | 0 | 3 | 40 | 0 | 3 | 0 | 10
COc1cccc(OC)c1C(=O)Nc1cccc(-c2nn3ccccc3c2-c2ccnc(Nc3cccc(F)c3)n2)c1 [GSK361065] | 0 | 0 | 7 | 43 | 14 | 5 | 0 | 21 | 67 | 11
Cn1ccc2ncnc(Oc3ccc(NC(=O)Nc4ccnc(C(F)(F)F)c4)c(Cl)c3)c21 | 0 | 0 | 0 | 6 | 0 | 0 | 3 | 0 | 0 | 1
CN(c1ccccc1CNc1nc(Nc2ccc3c(c2)CC(=O)N3)ncc1C(F)(F)F)S(C)(=O)=O | 0 | 0 | 61 | 63 | 6 | 17 | 42 | 0 | 13 | 0
c1ccc(Oc2ccc(Nc3ccnc4ccc(-c5ccccn5)cc34)cc2)cc1 [GW407034] | 0 | 14 | 14 | 0 | 17 | 0 | 11 | 21 | 13 | 24
C[C@@H]1CCN(C(=O)N2CCCC2)C[C@@H]1N(C)c1ncnc2[nH]ccc12 | 31 | 36 | 17 | 16 | 7 | 0 | 8 | 0 | 0 | 0
Cc1n[nH]c2cc(Nc3ccnc(Nc4cccc(CN5CCOCC5)c4)n3)ccc12 [GW682569] | 0 | 29 | 8 | 0 | 0 | 5 | 0 | 10 | 14 | 0
CS(=O)(=O)c1cccc(CNc2nc(Nc3ccc4c(c3)[C@@H]3C[C@@H]4CNC3=O)ncc2C(F)(F)F)c1 | 0 | 0 | 65 | 47 | 0 | 68 | 68 | 40 | 0 | 0
CC(=O)Nc1ccc(-c2cc3ncnc(SCC(=O)O)c3s2)cc1 | 27 | 16 | 5 | 1 | 37 | 17 | 22 | 0 | 0 | 0
